# Only a selection was taken, and hits are over-represented in it overall.
# ERK EGF block: qHTS Assay for Inhibitors of the ERK Signaling Pathway using a Homogeneous Screening Assay; Stimulation with EGF. AID 1454, 2008. 130,000 tested, 0.41% active. Potency, µM (doses to about 11.5 µM), for the others: at the highest dose activity change, negative = inhibition, actives largely listed as inhibitors. HEK293-V1b, EGF-stimulated phospho-ERK AlphaScreen; active means well fitted inhibition curve with a large enough effect;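 further: plate controls were stimulated vehicle wells for no effect and unstimulated vehicle basal for full effect; nearly all actives have a fitted effect of over 55% in size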
#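 EGF-stimulated (25 nM, 5 min) phospho-ERK in HEK293 cells stably expressing V1b, cells pretreated 30 min with compound at 37C. Homogeneous AlphaScreen read on lysates.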
# The depositor's hits bear a star; [ ] = dose if it differs, or a comment. Potency means the concentration at half of the fitted maximal effect.
SMILES,ERK EGF block
COC(CNC(=O)c1cccnc1)OC,1.1%
Cc1c(C)n(CC(O)CNCCO)c2ccccc12 (centres undefined),4.2%
C/C(N)=C(/C#N)C(=O)COC(=O)c1cccc(O)c1,28.2µM*
CCCCC/C=C\C/C=C\CCCCCCCC(=O)NCCc1ccc(O)c(O)c1,-9.4%
N#C/C(=C\c1c[nH]c2ccccc12)C(=O)c1ccc(O)c(O)c1,5.9%
CC(C)C(NS(=O)(=O)c1c(Cl)cccc1Cl)C(=O)OCC(=O)c1c[nH]c2ccccc12 (centres undefined),25.1µM*
N#CC(C#N)=C1C=CC=CN1/C(=C\c1ccco1)C(=O)c1ccccc1,14.1µM*
CN(CCc1ccc(Cl)c(Cl)c1)CCN1CCCC1,-3.0%
CCN1C(=O)/C(=C2/C=Cc3cc(C)ccc3N2CC)N(C)C1=S,14.1µM*
COc1cc(CCNC(C)=O)c(C(=O)/C=C/c2cccc(OC)c2OC)cc1OC,-9.1%
C[C@H](NC(=O)/C(C#N)=C/c1ccc(O)c(O)c1)c1ccccc1,10.7%
CN(C)Cc1ccccc1-c1nc(N(C)Cc2ccco2)c2ccccc2n1,19.9%
Cc1nc2ccc(S(=O)(=O)Nc3cccc(-c4nc5cccnc5s4)c3)cc2s1,25.1µM*
COc1cccc2[nH]c3c(N4CCc5ccccc5C4)ncnc3c12,22.4µM*
COc1ccc(N=C/C=C2\C=C(c3ccccc3)OC(C)(C)O2)cc1,1.9%
COc1ccc(C(=O)NCCN2CCOCC2)cc1OC,-8.9%
COC(=O)NC(/C=C/c1ccccc1)C(C(C)=O)C(=O)OC (centres undefined),0.0%
COc1c(O)cc2oc3cc(O)c(CC=C(C)C)c(O)c3c(=O)c2c1CC=C(C)C,-20.5%
CCOC(=O)N1CCc2c(sc(NC(=O)CN3CCN(C)CC3)c2C(=O)Nc2ccccc2)C1,28.9%
COC1(C)CC2C(CC1OC(=O)c1cc([N+](=O)[O-])cc([N+](=O)[O-])c1)C2(C)C (centres undefined),25.1µM*
O=C(O)c1cc(=O)c2cccc(O)c2[nH]1,-11.5%
O=c1cc(-c2ccc(O)c(O)c2)oc2ccccc12,-4.5%
Cc1cccc(C)c1NC(=O)c1cccc2c1-c1ccccc1C2=O,2.3%
COc1ccc(-c2[nH]ncc2C=O)cc1,3.7%
C=C(C(C)=O)C(O)c1cccc(Br)c1 (centres undefined),7.7%
SMILES,ERK EGF block
CC(N)=NCCCC(N)C(=O)O (centres undefined),0.6%
CC(=O)Nc1ccc(/C=N/Nc2nc3ccccc3s2)cc1,-5.5%[57.5 µM]
COc1ccc(-n2ncc3c(N4CCN(Cc5ccccc5)CC4)ncnc32)cc1,31.6µM*
COc1ccc(/C(=C/Nc2cccc(Br)c2)C(C)=O)cc1OC,1.9%
CCC(/C=C/C(C)C1CCC2C3CCC4=CC(=O)CC[C@@]4(C)C3CC[C@@]12C)C(C)C (some centres undefined),24.3%
CCCCC/C=C\C\C=C/C=C/C=C/[C@@H](SCC(NC(C)=O)C(=O)O)[C@@H](O)CCCC(=O)O (some centres undefined),10.5%
COC(=O)c1cc(C(=O)N2CCOCC2)cc([N+](=O)[O-])c1,-31.6%
COc1cccc([C@@H]2Oc3ccc(OC)cc3C(=O)[C@H]2OC(=O)Nc2ccc(OC(F)F)cc2)c1,-1.0%
COc1ccc2[nH]c3c(N4CCc5ccccc5C4)ncnc3c2c1,31.6µM*
CC(C)=CCC/C(C)=C\COc1c2ccoc2cc2oc(=O)ccc12,-3.3%
COc1ccccc1-c1ccc2ncnc(NCc3cccnc3)c2c1,65.6%
NC(=O)c1ccc(N2CCCCCC2)c([N+](=O)[O-])c1,14.9%
CCCCCCCCCCCCCCCCOCC(CO)OC(C)=O (centres undefined),-13.0%
CCOC(=O)/C=C/CCCC=O,-1.3%
O=C(/C=C/c1c(C(=O)O)[nH]c2cc(Cl)cc(Cl)c12)Nc1ccccc1,-8.6%
CCOc1ccc(Nc2c3ccccc3nc3ccccc23)cc1,10.7%[57.5 µM]
C[C@@H]1Oc2ccccc2C=C1/C=C/C(=O)O,1.3%
N[C@@H](CO)C(=O)NNCc1ccc(O)c(O)c1O,1.3%[25.7 µM]
CN(C)c1ccc(C(=C2C=CC(=[N+](C)C)C=C2)c2ccc(N(C)C)cc2)cc1,12.6µM*
FC(F)(F)c1ccccc1-n1ccnc1,3.9%
CCCOc1ccc(Br)cc1-c1cc(-c2ccc(Cl)cc2)[nH]c1-c1ccncc1,-3.6%
Cc1ccc(N=Nc2c(C)[nH]n(-c3ccccc3)c2=O)c(C)c1,1.7%
CCN(CC)CCn1c(-c2ccccc2)nc2c(NC3CCCCC3)nc(C)nc21,15.5%
CCOC(=O)C1=C(N)Oc2cc(O)ccc2C1c1ccc([N+](=O)[O-])cc1 (centres undefined),17.8µM*
Cc1ccc(-c2csc(N/N=C/c3ccco3)n2)c(C)c1,6.5%
COc1ccc2c(c1)C(=O)[C@@H](OC(=O)Nc1ccc(C)c(Br)c1)[C@H](c1ccc(OC)c(Br)c1)O2,2.6%
C[C@@H]1CC[C@H]2[C@H](C)[C@H]3CC[C@H]4C5[C@@H](O)CC6=CC(=O)CC[C@]6(C)[C@H]5C[C@H]4C3C(=O)N2C1 (some centres undefined),-6.7%

# Screening results (PubChem BioAssay)
